Compounds with a hit are over-represented: about 2.8% of the library has one in this group of screens.
KDM5B inhibitor: KDM5B demethylase inhibition; AID 1347165; hit rate 2.6% among 220,000; Q9UGL1; KDM5B demethylase, FDH-coupled NADH fluorescence (FDH is formaldehyde dehydrogenase); Potency, µM (series often up to 57.7 µM), actives largely listed as inhibitors; active = well fitted inhibition curve with a large enough effect; inconclusive = small, poorly fitted or top-dose-only effect; inactive = no such curve, though single readings can be large or run the other way; also: potency is read from the fitted curve at half-maximal effect; 0% is about no effect; nearly all actives have a fitted effect of over 70% in size
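Compound dilutions met 200 nM (final) KDM5BΔAP for 10 min at room temperature before substrate addition. The substrate mix held 12.5 µM H3K4me3 with cofactors 25 µM α-ketoglutarate and 50 µM Fe²⁺. NADH signal gain over 30 min defined activity.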
IP6K1 inhibitor: blocks human inositol hexakisphosphate kinase 1 | Q92551 | IP6K1 kinase, ADP-Glo luminescence, 2 h; stronger effect = lower value | activity change, % (series mostly up to about 58 µM) | hit rate 0.81% among 140,000; in the data active = activity change below about -25%; also: % is scaled to controls: 0 for no effect and ±100 for the full control effect
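ADP-Glo luminescence measures ADP made by human IP6K1 during a 2 h RT reaction with ATP/IP6 (mix at 1.3 mM/130 uM); top library doses 57.5 and 19.1 uM final.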
Starred values were filed as active, the others as inactive; i = inactive; ? = inconclusive; . = not tested or not shown; ! = not confirmed by another sample.

SMILES	KDM5B inhibitor	IP6K1 inhibitor
COC(=O)c1ccc(CNC(=O)C2Cc3ccccc3O2)cc1 (centres undefined)	i	.
CC1(C(=O)NCc2cccnc2)CCCc2cnc(NCc3ccccc3)nc21 (centres undefined)	?	1.5
CCCCN(CCCNC(=O)c1cc(Nc2ccc(OC)cc2OC)nc2ccccc12)Cc1ccccc1	?	3.4
CCn1ccc(C(=O)N2c3ccccc3CC2c2nc(C(C)C)no2)n1 (centres undefined)	25.1µM*	17.8
CCc1n[nH]c(CC2CCN(C(=O)C3(c4ccccc4)CC3)CC2)n1	i	-3.4
Cc1noc([C@@H]2CN(C(=O)CCc3c[nH]c4ccccc34)C[C@H]2CO)n1	i	-9.1
O=C(Cc1ccccn1)NC1CCN(Cc2ccc(-c3ccsc3)cc2)C1 (centres undefined)	.	-1.6
O=C(Nc1ccc(-c2nnc3n2CCCC3)cc1)C1CCC1	i	-1.4
CN(C)c1ccc(CN2CCC[C@H]2c2nc(-c3ccnc(N4CCC(C(N)=O)CC4)c3)no2)cc1	?	21.3
C#CCNC(=O)c1cc(-c2ccccc2F)nc2c1cnn2C	.	-5.3
Cc1cccc(NC(=O)N2CC(Oc3ccc(-c4nc(-c5ccccc5)no4)cc3)C2)c1	12.6µM*	-3.9
CC(C)Cc1noc(-c2ccc(N3CCCC(C(C)(C)O)C3)nc2)n1 (centres undefined)	?	10.2
CCCCCn1nc(C(=O)Nc2cccc(Br)c2)c2ccccc2c1=O	i	.
CN(C)C[C@@H]1CN(c2ncccn2)C[C@H]1NC(=O)c1cccn1C	28.2µM*	13.7
Cc1ncccc1C(=O)N[C@@H]1CN(Cc2ccccc2)C[C@H]1CN(C)C	i	2.6
CC1(C(=O)NC2CCOCC2)CCc2cnc(Nc3ccccc3)nc21 (centres undefined)	i	18.3
Cc1ccc(/C=C/C(=O)OC(C)C(=O)C23CC4CC(CC(C4)C2)C3)o1 (centres undefined)	i	.
c1ccc(-c2ccnc3nc(C4CCC4)nn23)cc1	28.2µM*	-5.0
COc1cc(OC)c(-c2c(-c3ccccc3)ncn2CCF)cc1OC	25.1µM*	2.9
CCc1noc(-c2cccn3c(CNC(=O)Cc4ccc(F)cc4)nnc23)n1	28.2µM*	23.8
O=C(NC1CCCC1)N1CCC(C(=O)N2CCC(c3nc4ncccc4[nH]3)CC2)CC1	.	-0.9
CCC1Oc2ccc(NC(=O)c3ccc(OC)c(OC)c3)cc2CN(Cc2ccc(Cl)cc2)C1=O (centres undefined)	28.2µM*	-16.3
Cc1cc(Cl)ccc1Nc1ncncc1-c1nc(-c2ccccc2)no1	?	-14.4
O=C(NCc1cccc(Cl)c1)c1cn2cc(-c3ccccc3)sc2n1	.	0.4
COc1cccc(-c2c(C(=O)N3CCN(C(C)=O)CC3)nc3sccn23)c1	.	10.6
SMILES	KDM5B inhibitor	IP6K1 inhibitor
Cc1oc(-c2ccc(OC(C)C)cc2)nc1Cn1ccn2nc3c(c2c1=O)CCCC3	28.2µM*	28.5
COc1cccc(N2C(=O)NC(=NC3CCCCC3)C23CCN(C(=O)c2ccc(C)cc2)CC3)c1	i	0.2
CN1CCCC2(CCN(C(=O)CCCOc3ccccc3)C2)C1=O (centres undefined)	i	15.3
CN(C)C[C@@H]1CN(C)C[C@H]1NC(=O)c1ccc(Br)cc1	i	-8.0
O=C(c1cccc2[nH]ccc12)N1CCC(c2noc(C3CC3)n2)C1 (centres undefined)	22.4µM*	4.8
CC(C)CN1CCN(C(=O)CCC[C@H]2NC[C@@H]3C[C@H]2CN(Cc2ccccc2)C3)CC1	6.31µM*	-12.9
COc1ccc(C(=O)NC2CCN(Cc3cccc(-c4ccccc4OC)c3)CC2)cc1	.	19.9
Cc1ccc(-c2cc3c(=O)n(CCNC(=O)c4ccc(N(C)C)cc4)ccn3n2)cc1C	28.2µM*	-10.2
O=S(=O)(N[C@H]1CO[C@H]2[C@@H]1OC[C@@H]2n1nnnc1Oc1ccc(-n2cncn2)cc1)c1cccs1	17.8µM*	15.4
Cc1ccncc1-c1c(C)nn2c1N(Cc1cccc(OC(F)(F)F)c1)CCC2	35.5µM*	22.7
Cn1cc(CC(=O)N2CCCc3ncc(C(=O)Nc4cccc(C(F)(F)F)c4)cc32)c2ccccc21	22.4µM*	10.1
CN(Cc1nc2ccccc2n1C(F)F)S(=O)(=O)c1ccc(F)cc1	i	.
Cn1cc(C(=O)N2CC(Oc3ccc(-c4nc(-c5ccccc5)no4)cc3)C2)cn1	i	4.6
Cc1cccc(NC(=O)c2cc3n(n2)CC(c2ccc(Cl)cc2)OC3)c1 (centres undefined)	?	-4.0
COc1ccccc1-c1nc(-c2nnn3c2COC(c2ccccc2Cl)C3)no1 (centres undefined)	28.2µM*	1.9
Clc1ccccc1C1Cn2cnc(-c3nc(-c4ccncc4)no3)c2CO1 (centres undefined)	i	10.8
CCN(CC)c1ccc(C(=O)NCc2nnc3cc(-c4nc(C)no4)ccn23)cc1	i	8.7
CC(C)c1nc2nccc(-c3ccco3)n2n1	?	-1.4
CC(NC(C)C1CC2CCC1C2)C(=O)N(C)Cc1cccc(F)c1 (centres undefined)	i	.
c1coc(-c2nc3ncccc3[nH]2)c1	31.6µM*!	5.3
CCOCC(=O)N1CCC(Oc2ncccc2C(=O)N2CCCCC2)C1 (centres undefined)	i	14.9
Cc1cnc(C(=O)Oc2ccc(C(C)(C)C)cc2C)cn1	i	.
CN(C)C[C@@H]1CN(c2ncccn2)C[C@H]1NC(=O)Cc1cccc(F)c1	25.1µM*	-3.6
COc1ccc(CC2CN(C(=O)c3ccsc3)CCO2)cc1 (centres undefined)	i	10.1
COc1ccc(CNC(=O)N2CCc3nc(-c4ccccc4)[nH]c3C2)cc1	.	3.8
SMILES	KDM5B inhibitor	IP6K1 inhibitor
CC(C)(C)OC(=O)N1CC(Nc2ccc(Cl)cc2)C1	i	-13.2
COc1ccccc1Nc1ccnc(N2CCC(C(=O)NCC3CC3)CC2)n1	.	15.4
CS(=O)(=O)c1ccc(CN2CCC[C@H]2c2nc(-c3ccnc(N4CCOCC4)c3)no2)cc1	25.1µM*	5.7
O=C(NC1CCC(O)CC1)c1ccc(-c2ncc3cnc(-c4ccccc4)cn23)cc1 (centres undefined)	?	-0.5
CCN1C(=O)CCN(Cc2cn(C)c3ccccc23)CC12CCOCC2	.	3.7
O=C(Cc1c[nH]c2ncc(-c3ccccc3)cc12)NC1CCOCC1	28.2µM*	-20.5
O=C(NCc1ccccc1)c1ccccc1OC1CN(Cc2cccc(F)c2F)C1	.	-14.1
Cc1noc(-c2ccc(OC3CN(C(=O)c4cccc5[nH]ccc45)C3)cc2)n1	28.2µM*	3.9
CC(C(=O)NCc1ccccc1Cl)n1ccc2cc(S(=O)(=O)N3CCCCC3)ccc21 (centres undefined)	i	37.1
OC1CCCN(c2ccc(-c3nc(-c4cccc(C(F)(F)F)c4)no3)cn2)C1 (centres undefined)	35.5µM*	0.9
COc1ccc(F)cc1-c1ccc(CN2CCCCC2C(=O)NCC(F)F)cc1 (centres undefined)	.	1.1
CN(C)C(=O)c1ccc2c(c1)NC(C)(COc1ccc3[nH]ccc3c1)CO2 (centres undefined)	i	-7.8
c1cc(-c2ccnc3nc(CCC4CCCC4)nn23)ccn1	28.2µM*	-2.5
CN(c1cc(=O)c2ccnc(-c3cccc(CO)c3)c2o1)C1CCOCC1	39.8µM*	-19.3
COc1cccc(-c2cccc(C(=O)N3CCN(C(=O)c4ccccc4F)CC3)c2)c1	.	-2.0
COc1ccc(-c2cc(N3CCCC(NC(=O)c4ccc(N(C)C)cc4)C3)n[nH]2)cc1 (centres undefined)	25.1µM*	0.0
COc1ccc(-c2nc3c(c(=O)[nH]2)CCN(C(=O)c2ccc(OC)cc2OC)C3)cc1	?	9.1
